Here are results for 39 compounds from PubChem BioAssay (NCI).

Each structure is given as a SMILES string. This is part of a sample that, as a whole, favours compounds with a hit. Of some 83,000 tested, about 20% had one in any assay.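 Results are percent growth after 48 hours of single-concentration exposure. 100 means growth as in untreated cells, lower positive values show inhibition; negative values down to -100 show cell death.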 A number with no mark means an inactive call. Active and inactive are the calls of the source. Rule for the calls: active = growth percent below 10; inactive = the rest.

In the first assay the test system is MCF7 breast. As to the kind of experiment: NCI-60 one-dose screen, 48 h (100 = growth as untreated, 0 = no growth, -100 = all killed). The note with it: 10 µM unless noted.
Turning to `CC(C)=CCc1c(O)c(CC=C(C)C)c2c(c1O)C(=O)C1=C[C@@H]3C[C@H]4C(C)(C)O[C@@](C/C=C(\C)C(=O)O)(C3=O)[C@@]14O2`, the growth is -5.87% (active). Still for that read-out and setting: next, `CCN(CC)Cc1c(-c2cccc(OC(F)(F)F)c2)[nH]c2ccc(N3CCCC3)cc2c1=O`: 78.4%.

On to `CCCCOc1ccc(S(=O)(=O)N2CCN(c3nccc(N4CCOCC4)n3)CC2)cc1`, for which the growth is 87.5%. On the same count and under the same terms, next, `O=c1cc(-c2ccccc2)nc2sc(-c3c[nH]c4ccc(Br)cc34)nn12`: 67.9%.

The next assay has as its system HCT-116 colon. The description is as above. The note with it: 10 µM unless noted.
In the case of `C#C[C@]1(O)CC[C@H]2[C@@H]3CC=C4c5sc(-c6cccc(F)c6)nc5CC[C@]4(C)[C@H]3CC[C@@]21C`, the growth is 80.6%. Still for that read-out and setting: under `COc1ccc(NS(=O)(=O)c2ccc(-c3cnc(C4CC4)o3)cc2)cc1Cl` stands 26.7%; under `Cc1cc(=O)n2nc(-c3c[nH]c4ccccc34)sc2n1`, 109%.

For `CCN1C(=O)N(CC)C2SC(N/N=C/c3ccccc3)=NC21` (stereo not drawn), the growth is 14.2%. Same read-out and setting: under `CC1=C2C(=C[C@@](C)(COS(N)(=O)=O)[C@@H]2O)C(=O)[C@](C)(O)C12CC2` stands 70%; under `CCNCc1c(-c2cccc(OC(F)(F)F)c2)[nH]c2ccc(N3CCCC3)cc2c1=O`, 11.2%. Still for that read-out and setting: next, `CN(C)c1ncc(/C=C2\SC(=S)N(Cc3ccccc3Cl)C2=O)s1`: 40.5%.

On to `O=C(CN1C(=O)S/C(=C\c2ccccc2)C1=O)Nc1ccc(C(=O)/C=C/c2cc3ccccc3nc2Cl)cc1`, for which the growth is -64.1% (active).

On to `O=S(=O)(Nc1ccc(C2CC2)cc1)c1ccc(-c2cnc(C3CC3)o2)cc1`, for which the growth is 48.5%. Turning to `Oc1ccc(-c2nnc(SCc3ccc(O)c4ncccc34)o2)cc1`, the growth is 7.61% (active). As for `C#C[C@]1(O)CC[C@H]2[C@@H]3CC=C4c5sc(-c6ccc(OC)cc6)nc5CC[C@]4(C)[C@H]3CC[C@@]21C`, the growth is 59.9%. Still for that read-out and setting: next, `CCCC(=O)NC(c1cccnc1)c1cc(C(C)=O)c2cccnc2c1O` (stereo not drawn): 25.5%; `CC(=O)Nc1ccc(NC(=O)Nc2cccc(-c3nc(-c4ccc(NC(=O)c5cccs5)cc4Cl)no3)c2)cc1C(F)(F)F`: -22.2% (active). Still for that read-out and setting: next, `O=C(CN1CCN(c2cc(=O)n(-c3ccccc3)c3ccccc23)CC1)Nc1ccc([N+](=O)[O-])cc1`: 92.6%; `O=S(=O)(Nc1cc(Cl)cc(Cl)c1)c1ccc(-c2cnc(C3CC3)o2)cc1`: 31.3%. Same read-out and setting: next, `CCOC(=O)c1c(NCC(=O)Nc2cccc([N+](=O)[O-])c2)sc2c1CCCC2`: -21% (active); `COc1ccc(Oc2ccc(C3CC(c4cc(OC)c(OC)c(OC)c4)=NN3C(C)=O)cc2)cc1` (stereo not drawn): 19.5%; `O=S(=O)(Nc1ccc2c(c1)OC(F)(F)O2)c1ccc(-c2cnc(C3CC3)o2)cc1`: 23.7%. In the case of `COc1ccc(Cn2cc3c(c2-c2ccccc2)CCCc2cnoc2-3)cc1`, the growth is 28.8%.

In the case of `Cc1nn(-c2ccccc2)cc1/C=N/Nc1nc(Nc2ccccc2)nc(Nc2ccc(S(N)(=O)=O)cc2)n1`, the growth was -40.9% (active).

Regarding `COc1cc2c3c(n(CCCNC4CCCCC4)c(=O)c2cc1OC)-c1cc2c(cc1C3=O)OCO2`, the growth was -72.3% (active). Still for that read-out and setting: under `CC(=O)Nc1ccc(NC(=O)Nc2cccc(-c3nc(-c4ccc(NC(=O)c5cccnc5)cc4Cl)no3)c2)cc1C(F)(F)F` stands -47.4% (active); under `O=C(Nc1cccc(-c2nc(-c3ccc(NC(=O)c4cccnc4)cc3Cl)no2)c1)Nc1ccc(NC(=O)C2CC2)c(C(F)(F)F)c1`, -52.8% (active). Regarding `COC(=O)c1c(C(=O)OC)c2n(CC(=O)Nc3cccc4cccnc34)c3ccccc3n2c1C(=O)c1ccc(C)cc1`, the growth was 49.5%. Still for that read-out and setting: under `O=C(C[n+]1ccnc2ccccc21)c1ccc(O)c(O)c1` stands 7.08% (active); under `O=C(COc1ccc(C2SCC(=O)N2c2ccc(F)cc2)cc1)c1ccccc1` (stereo not drawn), 94.3%. With `CCOc1ccc2nc(NC(=O)Nc3ccccc3C)sc2c1`, the growth is 39.8%. On the same count and under the same terms, next, `O=C(COc1ccc(C2SCC(=O)N2c2ccccc2)cc1)c1ccccc1` (stereo not drawn): 94.8%; `Cc1cc(O)c2c(c1)C(=O)C(c1c(C)cc3c(c1O)C(=O)C=CC3=O)=CC2=O`: 72.8%. As for `O=S(=O)(Nc1cc(Cl)c(F)c(Cl)c1)c1ccc(-c2cnc(C3CC3)o2)cc1`, the growth is 27.3%. The same measure, in the same setting: next, `CN(C)CCn1c2ccc(N)cc2c2nc3ccccc3nc21`: 11.3%; `Cn1c2ccccc2c2c3c(c4c5ccc(Br)cc5oc4c21)C(=O)N(O)C3=O`: 65.7%. On the same count and under the same terms, under `COc1ccc(-c2nnc(/N=C3/C(=O)Nc4ccc(Br)cc43)o2)cc1` stands 101%; under `C#C[C@]1(O)CC[C@H]2[C@@H]3CC=C4c5sc(C6CC6)nc5CC[C@]4(C)[C@H]3CC[C@@]21C`, 71.4%. As for `CCc1ccc(NC(=O)N[C@@H](Cc2cccc(F)c2)C(=O)N[C@@H]2C(=O)N3CCC[C@H]3C(=O)N3CCCC[C@H]3C(=O)N[C@@H](CO)C(=O)N3C[C@H](C)C[C@H]3C(=O)O[C@H]2C)c(F)c1`, the growth is 10.8%.

For `CC(C)=CCc1c(O)c(CC=C(C)C)c2c(c1O)C(=O)C1=C[C@@H]3C[C@H]4C(C)(C)O[C@@](C/C=C(\C)C(=O)O)(C3=O)[C@@]14O2`, the growth is -35.8% (active). Still for that read-out and setting: under `CCN(CC)Cc1c(-c2cccc(OC(F)(F)F)c2)[nH]c2ccc(N3CCCC3)cc2c1=O` stands 101%; under `CCCCOc1ccc(S(=O)(=O)N2CCN(c3nccc(N4CCOCC4)n3)CC2)cc1`, 12.6%.

With `O=c1cc(-c2ccccc2)nc2sc(-c3c[nH]c4ccc(Br)cc34)nn12`, the growth is 103%.
